According to PubChem BioAssay AID588342 (National Center for Advancing Translational Sciences (NCATS), 2011):
The whole screen tested about 360,000 compounds, of which about 25,000 (6.9%) were called active. Entries that show only a call come without a potency. Another 9% or so got no clear call; they are omitted. Calls come from the whole dose curve; as a rule, active = well fitted inhibition curve with a large enough effect; inconclusive = small, poorly fitted or top-dose-only effect; inactive = flat fitted curve, though single readings scatter. For the sample, actives were picked, then their nearest neighbours and some compounds at random.
Note: nearly all actives have a fitted effect of over 55% in size.
Potency is the fitted concentration of half-maximal effect.

The compounds below were run against Luciferin 4-monooxygenase (Photinus pyralis) (UniProt P08659) (assay: qHTS profiling assay for firefly luciferase inhibitor/activator using purifed enzyme and Km concentrations of substrates (counterscreen for miR-21 project)). Details: purified FLuc, luminescence inhibition; series mostly up to 57.5 µM.
Chain of Luciferin 4-monooxygenase (Photinus pyralis) (P08659 whole entry, looked up): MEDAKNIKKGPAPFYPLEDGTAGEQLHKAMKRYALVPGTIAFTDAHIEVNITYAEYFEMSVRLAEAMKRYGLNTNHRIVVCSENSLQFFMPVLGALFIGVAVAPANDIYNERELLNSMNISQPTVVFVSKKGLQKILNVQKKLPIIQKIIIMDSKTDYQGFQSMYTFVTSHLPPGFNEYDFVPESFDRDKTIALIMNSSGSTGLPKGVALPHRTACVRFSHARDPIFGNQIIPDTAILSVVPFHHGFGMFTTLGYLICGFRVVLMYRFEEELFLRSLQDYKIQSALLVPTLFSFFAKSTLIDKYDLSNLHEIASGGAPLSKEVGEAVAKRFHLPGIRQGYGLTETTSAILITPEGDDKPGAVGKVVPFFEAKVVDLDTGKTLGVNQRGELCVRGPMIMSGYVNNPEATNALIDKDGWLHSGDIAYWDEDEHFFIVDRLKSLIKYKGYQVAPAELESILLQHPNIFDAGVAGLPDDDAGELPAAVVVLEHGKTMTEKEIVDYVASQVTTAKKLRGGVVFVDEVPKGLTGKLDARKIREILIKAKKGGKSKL
Procedure, shortened: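 Biochemical qHTS of compounds, final roughly 60 µM downward over six points, against 10 nM purified firefly luciferase using Km concentrations of substrates (10 uM D-luciferin, 10 uM ATP) in Tris acetate pH 7.5 buffer; luminescence output.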
With `Cn1c(=O)n(C)c2cc(S(=O)(=O)Nc3ccc(F)cc3)ccc21` the Potency was “inactive”. With `O=C(CSc1nnc(-c2ccncc2)o1)NCc1ccc(Cl)cc1` the Potency was “inactive”. In the case of `CCOC(=O)c1ccc(NC(=O)c2ncn(-c3ccccc3)n2)cc1`, the Potency is reported as “inactive”. `COc1cccc(-n2c(SCC(=O)c3c[nH]c4ccccc34)nc3ccccc3c2=O)c1` was tested, and the Potency was “inactive”. For `Cc1ccc(C(=O)NNc2ncnc3ccccc23)cc1`, the Potency was 8.49 µM (active). With `O=C(NCc1ccccc1)C(=O)NCC(c1ccco1)S(=O)(=O)c1ccc(Cl)cc1` (configuration not stated) the Potency was “inactive”. `COC(=O)c1cc(NC(=O)c2nn(C)c(=O)c3ccccc23)cc(C(=O)OC)c1` was tested, and the Potency was “inactive”. `CCCc1cc(=S)n2c([nH]c3ccccc32)c1C#N` was tested, and the Potency was 19 µM (active). `COc1ccccc1CNC(=O)NCc1noc2ccc(C)cc12` was tested, and the Potency was “inactive”. `Cc1cccc(OCC(=O)N(Cc2ccc(C(C)C)cc2)Cc2ccco2)c1C` was tested, and the Potency was “inactive”. With `Cc1nn(-c2ccccc2)c(C)c1/C=C/C(=O)OC(C)C(N)=O` (configuration not stated) the Potency was “inactive”. `CS(=O)(=O)N(CC(=O)N1CCOCC1)c1ccc2c3c(cccc13)CC2` was tested, and the Potency was “inactive”. With `CSCCC(NS(=O)(=O)c1ccc2c(c1)oc(=O)n2C)C(=O)NC1CCCc2ccccc21` (configuration not stated) the Potency was “inactive”. For `CSc1nc(-c2ccc(F)cc2)nc2c1Cc1c(CO)cnc(C)c1O2`, the Potency was “inactive”. For `CCOC(=O)c1c(S(=O)(=O)N2CCCC(C(=O)NCc3ccc(F)cc3)C2)c(C)n(CC)c1C` (configuration not stated), the Potency was “inactive”. `C=CCc1cccc2cc(C(=O)OCC)c(=O)oc12` was tested, and the Potency was “inactive”. For `COc1ccc(-c2onc(C)c2C)cc1S(=O)(=O)NCCc1ccccc1`, the Potency was “inactive”. For `Cc1cccn2c(=O)c3cc(C(=O)NC(C)c4ccccc4)c(=N)n(CCCO)c3nc12` (configuration not stated), the Potency was “inactive”. For `O=S(=O)(NC1CCN(S(=O)(=O)c2ccc3c(c2)OCCO3)CC1)c1c(F)cccc1F`, the Potency was “inactive”. `CCn1c(CN2CCC(C)CC2)nc2cc(NC(=O)c3ccccc3[N+](=O)[O-])ccc21` was tested, and the Potency was “inactive”. `Cc1[nH]c2c(C(=O)N3CCCC(CCC(=O)NCc4ccccc4F)C3)cccc2c1C` (configuration not stated) was tested, and the Potency was “inactive”. With `O=C(Cn1c(=O)n(Cc2cccs2)c(=O)c2cccnc21)Nc1ccc(F)cc1` the Potency was “inactive”. With `CC(=O)c1sc(NC(=O)c2ccc(C)cc2)nc1C` the Potency was 1.9 µM (active). In the case of `Cc1ccc(-c2csc(-c3cc(C)on3)n2)cc1`, the Potency is reported as 8.49 µM (active). With `COc1ccc(Cc2nc3ccc(C(=O)NCc4ccc(OC)cc4OC)cc3o2)cc1` the Potency was “inactive”. For `Cc1nc2c(-c3ccccc3)c(C)[nH]n2c(=O)c1Cl`, the Potency was “inactive”. In the case of `CCCCOc1ccc(Cn2c(=O)oc3ccc(C)cc32)cc1OC`, the Potency is reported as “inactive”. In the case of `Cc1ccc(O)c(NC(=O)CCS(=O)(=O)c2nc(-c3ccc4c(c3)OCO4)cc(C(F)(F)F)n2)c1`, the Potency is reported as “inactive”. In the case of `O=C(CN1CCN(c2ccc(O)cc2)CC1)Nc1ccc(-c2ccccc2)cc1`, the Potency is reported as “inactive”. `COc1cccc(-c2nc3cc(C)ccc3o2)c1` was tested, and the Potency was 0.757 µM (active). In the case of `Cc1nn(Cc2ccccc2)c(Cl)c1C(=O)OC1CCOC1=O` (configuration not stated), the Potency is reported as “inactive”. For `Cc1cc(C)nc(Nc2ncn[nH]2)n1`, the Potency was “inactive”. In the case of `CCCOc1cccc(C(=O)Nc2cccc(NC(=O)c3ccc(C(C)(C)C)cc3)c2)c1`, the Potency is reported as 1.69 µM (active). In the case of `CCCS(=O)(=O)N1CCC(n2c(C(F)(F)F)nc3cccnc32)CC1`, the Potency is reported as “inactive”. For `O=C(Nc1cccc2ncccc12)c1ccc(-c2ccc(Cl)cc2Cl)o1`, the Potency was 12 µM (active). In the case of `N#Cc1nc(/C=C/c2ccc(F)cc2)oc1NC1CCCCC1`, the Potency is reported as “inactive”. `CC(=O)N/N=C(\C)c1ccc(Br)cc1Br` was tested, and the Potency was “inactive”. `Cc1cc2nc(-c3ccc(NC(=O)c4cc5ccccc5o4)cc3)oc2cc1C` was tested, and the Potency was 23.9 µM (active). `Cc1ccc(-n2c(SCC(=O)N3CCC(C(=O)O)CC3)nc3ccccc3c2=O)cc1C` was tested, and the Potency was 13.5 µM (active). For `CCCCn1c(N)c(N(CCOC)C(=O)c2oc3ccc(OC)cc3c2C)c(=O)[nH]c1=O`, the Potency was “inactive”. `COc1ccc(NC(=O)c2cnc(Nc3ccc(C)c(Cl)c3)c3ccccc23)cc1OC` was tested, and the Potency was “inactive”. With `COc1ccc(C(C#N)Nc2ccccc2C)cc1` (configuration not stated) the Potency was “inactive”. For `CCOC(=O)Cn1c(=O)n(Cc2ccc(OC)cc2)c(=O)c2cccnc21`, the Potency was “inactive”. In the case of `Cc1ccn2c(Nc3ccc4c(c3)OCCO4)c(-c3ccc(C)s3)nc2c1`, the Potency is reported as 8.49 µM (active). For `CCc1ccccc1NC(=O)c1sc2nc3c(cc2c1N)CN(Cc1ccccc1)CC3`, the Potency was “inactive”. With `COc1cc(OC)cc(C(=O)OCC(=O)Nc2sccc2C(N)=O)c1` the Potency was 15.1 µM (active). `CN(Cc1ccccc1)C(=O)c1cc2c(=O)n(C)c3ccccc3c2s1` was tested, and the Potency was “inactive”. In the case of `CCc1ccccc1NC1c2ccccc2C(=O)N1c1cccnc1` (configuration not stated), the Potency is reported as “inactive”. In the case of `O=[N+]([O-])c1cc(S(=O)(=O)NCCc2ccccn2)ccc1Cl`, the Potency is reported as “inactive”. With `CNC(=O)n1ccc(C(=O)N2CCCCC2)n1` the activity change, negative = inhibition was 2.3% [at 2.3 µM] (inactive). In the case of `CCC(C)C(N=C1NS(=O)(=O)c2ccccc21)C(=O)N1CCC(C)CC1` (configuration not stated), the Potency is reported as “inactive”. With `Cc1cc2c(cc1C)C(c1cccc(OC(C)C)c1)CC(=O)N2` (configuration not stated) the Potency was “inactive”. `Cn1c(SCC(=O)c2ccccc2)ncc(C(=O)Nc2ccc(F)cc2)c1=O` was tested, and the Potency was “inactive”. `CCOC(=O)c1sc(NC(=O)C2CSC3(C)CCC(=O)N23)nc1C` (configuration not stated) was tested, and the Potency was “inactive”. In the case of `COc1ccc(C)cc1Nc1nc2ccccc2c2nnc(C)n12`, the Potency is reported as “inactive”. For `CN(Cc1ccccc1)C(=O)c1cn(C)c2ccc(S(=O)(=O)N3CCCCC3)cc2c1=O`, the Potency was “inactive”. In the case of `COc1cccc(NC(=O)CSc2nccn(-c3ccc4c(c3)OCCO4)c2=O)c1`, the Potency is reported as “inactive”. For `CCOc1ccccc1C(=O)NC1(C(F)(F)F)NC(=O)N(CCc2ccc(OC)c(OC)c2)C1=O` (configuration not stated), the Potency was “inactive”. For `Cc1ccc2cc3cc(C(=O)N4CCCCCC4)oc3nc2c1`, the Potency was 2.69 µM (active). For `CC(C#N)(NC(=O)CN1CCN(S(=O)(=O)c2cc(C(F)(F)F)ccc2Cl)CC1)C1CC1` (configuration not stated), the Potency was “inactive”. In the case of `COC(=O)c1cc(S(=O)(=O)N2CCN(c3cc(Cl)ccc3C)CC2)c[nH]1`, the Potency is reported as “inactive”. With `CCOc1ccc(C(=O)Nc2ccc(S(=O)(=O)Nc3cc(C)on3)cc2)cc1` the Potency was 16.9 µM (active). With `O=C(CSc1cn(CC(=O)N2CCOCC2)c2ccccc12)Nc1ccccc1` the Potency was “inactive”. `CCCCCCC(=O)Nc1nc(C)c(-c2csc(Nc3cc(Cl)ccc3OC)n2)s1` was tested, and the Potency was “inactive”. With `c1ccc2[nH]c(-c3nc4ccccc4[nH]3)nc2c1` the Potency was 2.13 µM (active). With `C=CCNc1ncnc2ccc(Br)cc12` the Potency was “inactive”. `O=C(CCS(=O)(=O)c1cc(Br)cc2c1N(C(=O)C1CC1)CC2)Nc1ccc(C(F)(F)F)cc1` was tested, and the Potency was “inactive”. `CCC(=O)N1c2ccc(S(=O)(=O)CCC(=O)N3CCN(c4ccccc4)CC3)cc2CC1C` (configuration not stated) was tested, and the Potency was “inactive”. `CCOC(=O)c1c(C)oc2nc(C)nc(N3CCN(c4ccc(OC)cc4)CC3)c12` was tested, and the Potency was “inactive”. With `CN(C)c1ccc(N/C=C/C(=O)C(F)(F)F)cc1` the Potency was 10.7 µM (active). With `Cc1nc(C(=O)Nc2ccc(Cl)cc2)sc1C1(C)CC(c2ccccc2)=NO1` (configuration not stated) the Potency was “inactive”. In the case of `CCOC(=O)c1c(C)[nH]c(C(=O)NCCN2CCOCC2)c1C`, the Potency is reported as “inactive”. For `CSCCC(C(=O)NC1=NCCS1)N1C(=O)c2ccccc2C1=O` (configuration not stated), the Potency was “inactive”. `Cc1ccc(S(=O)(=O)N2CCC(C(=O)OCC(=O)N3CC(=O)Nc4ccccc43)CC2)cc1` was tested, and the Potency was “inactive”. With `O=C(NCCc1ccc(Cl)cc1)c1ccc2nc(CCc3ccccc3)oc2c1` the Potency was “inactive”. In the case of `Cc1ccc(Cl)cc1NC(=O)CSc1nccn1C`, the Potency is reported as “inactive”. With `Cc1cc(C)cc(OCC(=O)Nc2c(C(=O)c3ccccc3)oc3ccccc23)c1` the Potency was “inactive”. In the case of `CCOC(=O)NC(=O)CSc1nnc(SCCC(=O)O)s1`, the Potency is reported as “inactive”. For `COc1ccccc1Nc1ncnc2c1oc1ccccc12`, the Potency was 13.5 µM (active). In the case of `Cc1nnc(C)n1-c1ccc(C(=O)Nc2cccc(Br)c2)cc1`, the Potency is reported as “inactive”. `Cn1ccc2cc(S(=O)(=O)N3CCCC(C(=O)NCc4ccccc4F)C3)ccc21` (configuration not stated) was tested, and the Potency was “inactive”. `CC(OC(=O)c1ccccc1NCCO)C(=O)Nc1ccnn1C(C)C` (configuration not stated) was tested, and the Potency was “inactive”. For `C/C(=N\NC(=O)CCn1nc(C)cc1C)C(C)(C)C`, the Potency was “inactive”. With `Cc1nnc(NCc2ccccc2)c2c1nnn2Cc1ccc(F)cc1` the Potency was “inactive”. With `CCOC(=O)c1cc(-c2ccccc2)n(-c2cccc(C(=O)Nc3cc(OC)cc(OC)c3)c2)c1C` the Potency was “inactive”. For `COc1ccc(/C=C2\SC(=O)N(CCC(=O)NC3CCS(=O)(=O)C3)C2=O)cc1` (configuration not stated), the Potency was 10.7 µM (active). For `CC(C)CNS(=O)(=O)c1ccc(C(=O)Nc2ccc3c(c2)OCO3)cc1`, the Potency was “inactive”. With `COc1ccc2c(c1)C(c1cccs1)=NNC(c1cccnc1)=N2` the Potency was “inactive”. With `CCOc1cc(-c2nnc(SCC(=O)NC3CCCC3)nc2-c2ccc(OC)c(OCC)c2)ccc1OC` the Potency was “inactive”. For `COC(=O)C1=C(c2ccccc2)c2ccccc2S(=O)(=O)N1CC(=O)Nc1ccccc1C(F)(F)F`, the Potency was “inactive”. With `O=C(CSc1nccn1C1CCCC1)Nc1cc(C(F)(F)F)ccc1Cl` the Potency was “inactive”. With `Cc1cccc(NC(=O)Nc2cccc(Oc3c(F)c(F)c(F)c(F)c3F)c2)c1` the Potency was “inactive”. In the case of `COc1ccccc1-c1nnc(NC(=O)c2ccc3ncsc3c2)o1`, the Potency is reported as 13.5 µM (active). In the case of `O=C(Nc1ccccc1)c1ccc2c(c1)OCCCO2`, the Potency is reported as 1.2 µM (active). With `COc1ccc(NC(=O)C2CCCN(S(=O)(=O)c3c(C)[nH]c(=O)[nH]c3=O)C2)c(OC)c1` (configuration not stated) the Potency was “inactive”. `O=C(NCc1ccco1)c1sc2cccc(F)c2c1Cl` was tested, and the Potency was “inactive”. `CCc1c(C)nc2cc(C)[nH]n2c1=O` was tested, and the Potency was “inactive”. For `COc1ccc(NC(=S)SC)cc1OC`, the Potency was “inactive”. For `CCOc1ccc(-c2nnn(CC(=O)N3CCN(c4ccc(OC)cc4)CC3)n2)cc1OCC`, the Potency was “inactive”. With `CCOc1ccc(NC(=O)c2ccccc2NS(C)(=O)=O)cc1` the Potency was 10.7 µM (active). For `CCOC(=O)CNC(=O)CSc1nc2cccnc2n1CC`, the Potency was “inactive”. In the case of `COc1cc(CNC(=O)c2cc3n(n2)CCCN(Cc2cccc(F)c2)C3=O)cc(OC)c1OC`, the Potency is reported as “inactive”.
